Data on 40 compounds can be found in the supplement of paper PMC6607015.

Structures can show the parent of a compound that is named as a salt.

The subject of the first assay is A431. As to the kind of experiment: LBPA endosome anti-LBPA integrated intensity (sum per cell), Z-score; higher = more LBPA staining. The following applies: compound concentration in added solution (µM; 5 µl added to 20 µl cells): 10; 18 h. In a few lines:
(§1)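 HeLa MZ or A431 cells (3,500/well in 20 µl) were seeded onto 5 µl of 10 µM compound solution in duplicate 384-well imaging plates, incubated 18 h, then fixed in 4% PFA. Cells were stained with 6C4 anti-LBPA antibody, filipin, propidium iodide and CellTracker green, and four 20× images were taken per well. MetaXpress segmentation gave per-cell integrated LBPA or filipin intensity, either whole-cell or within LBPA endosomes. Values are Z-scores normalised in AcuityXpress.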
In the case of `CCCNCC(O)COc1ccccc1C(=O)CCc1ccccc1` (stereo not given) [Propafenone hydrochloride], the “LBPA endosome anti-LBPA integrated intensity (z-score)” value is 3.53. Consider `C#C[C@]1(OC(C)=O)CC[C@H]2[C@@H]3CCC4=CC(=NO)CC[C@@H]4[C@H]3CC[C@@]21CC` (mixture of isomers) [Norgestimate], for which the “LBPA endosome anti-LBPA integrated intensity (z-score)” value is -0.26. On the same count and under the same terms, as for `CN1C(C)(C)CCCC1(C)C` [Pempidine tartrate], the figure is -0.407; as for `Cc1cn([C@H]2C[C@H](N=[N+]=[N-])[C@@H](CO)O2)c(=O)[nH]c1=O` [Zidovudine, AZT], -0.815; as for `CC(=O)[C@H]1CC[C@H]2[C@@H]3C[C@H](C)C4=CC(=O)CC[C@]4(C)[C@H]3[C@@H](O)C[C@]12C` [Medrysone], 1.76. The same measure, in the same setting: as for `C[C@@H](c1ncncc1F)[C@](O)(Cn1cncn1)c1ccc(F)cc1F` [Voriconazole], the figure is -0.526. In the case of `O=C(O)c1cc(/N=N/c2ccc(S(=O)(=O)Nc3ccccn3)cc2)ccc1O` [Sulfasalazine], the “LBPA endosome anti-LBPA integrated intensity (z-score)” value is -0.338. On the same count and under the same terms, as for `C[C@@](Cc1ccc(O)c(O)c1)(NN)C(=O)O` [Carbidopa], the figure is -0.613. Same read-out and setting: the result for `CCN(CC)CCNc1ccc(CO)c2sc3ccccc3c(=O)c12` [Hycanthone] reads 5.49; that for `CC(CN(C)C)CN1c2ccccc2Sc2ccccc21` (stereo not given) [Trimeprazine tartrate], 3.47; that for `COC(=O)Nc1nc2cc([S+]([O-])c3ccccc3)ccc2[nH]1` (stereo not given) [Oxfendazol], -0.637. The same measure, in the same setting: the result for `Clc1cc(Cl)c(OCC#CI)cc1Cl` [Haloprogin] reads -0.472; that for `CNCCCC12CCC(c3ccccc31)c1ccccc12` [Maprotiline hydrochloride], 1.93.

For the compound `CCC[C@H](N[C@@H](C)C(=O)N1[C@H](C(=O)O)C[C@@H]2CCCC[C@@H]21)C(=O)OCC` [Perindopril], the “LBPA endosome anti-LBPA integrated intensity (z-score)” value was -0.273.

`CN1[C@@H]2CC[C@H]1C[C@@H](OC(=O)c1c[nH]c3ccccc13)C2` [Tropisetron HCl]: the “LBPA endosome anti-LBPA integrated intensity (z-score)” value was -0.35. Still for that read-out and setting: the result for `COc1cc([C@@H]2c3cc4c(cc3[C@@H](O[C@@H]3O[C@@H]5CO[C@@H](C)O[C@H]5[C@H](O)[C@H]3O)[C@H]3COC(=O)[C@H]23)OCO4)cc(OC)c1O` [Etoposide] reads -0.699; that for `Nc1nc2n[nH]nc2c(=O)[nH]1` [Azaguanine-8], -0.399. Same read-out and setting: the result for `Cc1cc2c(s1)Nc1ccccc1N=C2N1CCN(C)CC1` [Olanzapine] reads 0.0572; that for `N=C(N)c1ccc(OCCCCCOc2ccc(C(=N)N)cc2)cc1` [Pentamidine isethionate], -0.319; that for `O=c1[nH]cc(F)c(=O)[nH]1` [5-fluorouracil], -0.738.

Turning to `CC(C)NNC(=O)c1ccncc1` [Iproniazide phosphate], the “LBPA endosome anti-LBPA integrated intensity (z-score)” value is -0.439. As to `CC(=O)c1ccc2c(c1)N(CCCN1CCC(CCO)CC1)c1ccccc1S2` [Piperacetazine], the “LBPA endosome anti-LBPA integrated intensity (z-score)” value was 4.58.

In the case of `CC(C(=O)O)c1ccc(C(=O)c2cccs2)cc1` (stereo not given) [Suprofen], the “LBPA endosome anti-LBPA integrated intensity (z-score)” value was -0.328. With `CCOC(=O)[N-]c1c[n+](N2CCOCC2)no1` [Molsidomine], the “LBPA endosome anti-LBPA integrated intensity (z-score)” value is -0.56. Same read-out and setting: the result for `CN(Cc1cnc2nc(N)nc(N)c2n1)c1ccc(C(=O)N[C@@H](CCC(=O)O)C(=O)O)cc1` [Methotrexate] reads -0.383; that for `O=C(CCCCCCC(=O)Nc1ccccc1)NO` [Vorinostat], 0.0566; that for `COc1ccccc1N1CCN(CCCNc2cc(=O)n(C)c(=O)n2C)CC1` [Urapidil hydrochloride], -0.297. In the case of `Cc1c(N)c(=O)n(-c2ccccc2)n1C` [Ampyrone], the “LBPA endosome anti-LBPA integrated intensity (z-score)” value is -0.478. As for `CCCC1C(=O)N2C(N(C)C)=Nc3ccc(C)cc3N2C1=O` (stereo not given) [Azapropazone], the “LBPA endosome anti-LBPA integrated intensity (z-score)” value is -0.356.

For `NC(Cc1cc(I)c(Oc2cc(I)c(O)c(I)c2)c(I)c1)C(=O)O` (stereo not given) [Thyroxine (L)], the “LBPA endosome anti-LBPA integrated intensity (z-score)” value was -0.687. In the case of `COC(=O)Nc1nc2cc(C(=O)c3ccc(F)cc3)ccc2[nH]1` [Flubendazol], the “LBPA endosome anti-LBPA integrated intensity (z-score)” value is -0.354.

The next assay concerns HeLa MZ. The assay is described as above. The settings on record: compound concentration in added solution (µM; 5 µl added to 20 µl cells): 10; 18 h. In a few lines: as §1
For `CCCNCC(O)COc1ccccc1C(=O)CCc1ccccc1` (stereo not given) [Propafenone hydrochloride], the “LBPA endosome anti-LBPA integrated intensity (z-score)” value was determined as 1.93. Still for that read-out and setting: as for `C#C[C@]1(OC(C)=O)CC[C@H]2[C@@H]3CCC4=CC(=NO)CC[C@@H]4[C@H]3CC[C@@]21CC` (mixture of isomers) [Norgestimate], the figure is 1.65. Still for that read-out and setting: as for `Cc1cn([C@H]2C[C@H](N=[N+]=[N-])[C@@H](CO)O2)c(=O)[nH]c1=O` [Zidovudine, AZT], the figure is -0.853. Turning to `CC(=O)[C@H]1CC[C@H]2[C@@H]3C[C@H](C)C4=CC(=O)CC[C@]4(C)[C@H]3[C@@H](O)C[C@]12C` [Medrysone], the “LBPA endosome anti-LBPA integrated intensity (z-score)” value turned out to be 1. On the same count and under the same terms, the result for `C[C@@H](c1ncncc1F)[C@](O)(Cn1cncn1)c1ccc(F)cc1F` [Voriconazole] reads -0.198. The same measure, in the same setting: the result for `O=C(O)c1cc(/N=N/c2ccc(S(=O)(=O)Nc3ccccn3)cc2)ccc1O` [Sulfasalazine] reads 0.849. Still for that read-out and setting: as for `C1CCC(C(CC2CCCCN2)C2CCCCC2)CC1` (stereo not given) [Perhexiline maleate], the figure is -0.192; as for `C[C@@](Cc1ccc(O)c(O)c1)(NN)C(=O)O` [Carbidopa], -0.537; as for `Clc1cc(Cl)c(OCC#CI)cc1Cl` [Haloprogin], -1.16.

As for `CCN(CC)C(=S)SSC(=S)N(CC)CC` [Disulfiram], the “LBPA endosome anti-LBPA integrated intensity (z-score)” value was 0.205. Take `CNCCCC12CCC(c3ccccc31)c1ccccc12` [Maprotiline hydrochloride]: the “LBPA endosome anti-LBPA integrated intensity (z-score)” value amounted to 0.295.

As for `CCC[C@H](N[C@@H](C)C(=O)N1[C@H](C(=O)O)C[C@@H]2CCCC[C@@H]21)C(=O)OCC` [Perindopril], the “LBPA endosome anti-LBPA integrated intensity (z-score)” value is -0.885. Still for that read-out and setting: as for `CN1[C@@H]2CC[C@H]1C[C@@H](OC(=O)c1c[nH]c3ccccc13)C2` [Tropisetron HCl], the figure is 0.869; as for `O=C1NCCN1CCN1CCC(c2cn(-c3ccc(F)cc3)c3ccc(Cl)cc23)CC1` [Sertindole], 0.384; as for `Cc1cc2c(s1)Nc1ccccc1N=C2N1CCN(C)CC1` [Olanzapine], 1.62. The same measure, in the same setting: the result for `CC(C)(C)CC(C)(C)c1ccc(OCCOCC[N+](C)(C)Cc2ccccc2)cc1` [Benzethonium chloride] reads 1.55. Take `N=C(N)c1ccc(OCCCCCOc2ccc(C(=N)N)cc2)cc1` [Pentamidine isethionate]: the “LBPA endosome anti-LBPA integrated intensity (z-score)” value was -1.47. `C=C(NC(=O)C(=C)NC(=O)c1csc(C2=N[C@@H]3c4csc(n4)[C@H]4NC(=O)c5csc(n5)[C@H]([C@](C)(O)[C@@H](C)O)NC(=O)[C@H]5CSC(=N5)/C(=C/C)NC(=O)[C@H]([C@@H](C)O)NC(=O)c5csc(n5)[C@]3(CC2)NC(=O)[C@H](C)NC(=O)C(=C)NC(=O)[C@H](C)NC(=O)[C@H]([C@@H](C)CC)N[C@@H]2C=Cc3c([C@H](C)O)cc(nc3[C@H]2O)C(=O)O[C@@H]4C)n1)C(N)=O` [Thiostrepton]: the “LBPA endosome anti-LBPA integrated intensity (z-score)” value was -0.253. Consider `CC(C)NNC(=O)c1ccncc1` [Iproniazide phosphate], for which the “LBPA endosome anti-LBPA integrated intensity (z-score)” value was -0.948. For `CC(NCCC(c1ccccc1)c1ccccc1)c1ccccc1` (stereo not given) [Fendiline hydrochloride], the “LBPA endosome anti-LBPA integrated intensity (z-score)” value is 1.29. Turning to `CN[C@H]1CC[C@@H](c2ccc(Cl)c(Cl)c2)c2ccccc21` [Sertraline], the “LBPA endosome anti-LBPA integrated intensity (z-score)” value is -0.719. Take `CC(=O)c1ccc2c(c1)N(CCCN1CCC(CCO)CC1)c1ccccc1S2` [Piperacetazine]: the “LBPA endosome anti-LBPA integrated intensity (z-score)” value worked out at 1.54.

Regarding `CC(C(=O)O)c1ccc(C(=O)c2cccs2)cc1` (stereo not given) [Suprofen], the “LBPA endosome anti-LBPA integrated intensity (z-score)” value was found to be 0.404. With `CCOC(=O)[N-]c1c[n+](N2CCOCC2)no1` [Molsidomine], the “LBPA endosome anti-LBPA integrated intensity (z-score)” value turned out to be 0.0751. With `Fc1ccc([C@@H]2CCNC[C@H]2COc2ccc3c(c2)OCO3)cc1` [Paroxetine Hydrochloride], the “LBPA endosome anti-LBPA integrated intensity (z-score)” value turned out to be 0.516. Turning to `CC(C)n1c(/C=C/C(O)CC(O)CC(=O)O)c(-c2ccc(F)cc2)c2ccccc21` (stereo not given) [Fluvastatin sodium salt], the “LBPA endosome anti-LBPA integrated intensity (z-score)” value is -1.11.

`COc1ccccc1N1CCN(CCCNc2cc(=O)n(C)c(=O)n2C)CC1` [Urapidil hydrochloride]: the “LBPA endosome anti-LBPA integrated intensity (z-score)” value came out at 0.724. On the same count and under the same terms, the result for `Cc1c(N)c(=O)n(-c2ccccc2)n1C` [Ampyrone] reads -0.409. Consider `NC(Cc1cc(I)c(Oc2cc(I)c(O)c(I)c2)c(I)c1)C(=O)O` (stereo not given) [Thyroxine (L)], for which the “LBPA endosome anti-LBPA integrated intensity (z-score)” value was -1.35.
